# Test results from the supplement of paper PMC8728848.
# The full list was thinned out, with the strongest signals kept by preference.
# B1: STA (Solanum tuberosum) (protein)
# chain: NASAPLPYPQCGLKKGGGKCIKTGECCSIWGWCGTTSDYCAPGYCQKQCPGPYPQGRCGWQANGKSCPTGTGQCCSNAGWCGTTSDYCAPNNCQSQCKLPPPPPSPPPPPPSPPPPSPPPPPPSPPPPSPSPPPPPPSPPPPSPPPPSPPPPSPPPPPSPSPPPPPPSPPPPPPPLPYPQCGMKKGGGKCIKTGECCSIWGWCGTTSKYCSPGYCQMQCPDPYPEGRCGWQANGKSCPTGTGQCCSNAGWCGTTSAYCAPVNCQAQCNTTTLTSPIKNRMRGIESFMLNVV
# What was measured:
# Assay in all cases: glycan array binding signal (z-score within array); higher = stronger binding
# Settings in all cases: glycan notation: IUPAC condensed, linker removed
# [1] = biological target: Fuc(a1-2)Gal(b1-4)GlcNAc6S
# Outline: (§1)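 Columns mapping to the same glycan were averaged after glycan names were converted to IUPAC-condensed notation. The data come from 3228 arrays in the Consortium for Functional Glycomics database, limited to those with an available protein sequence. Binding is reported as a within-array Z-score averaged across arrays of one protein sequence and across linkers.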
# [2] = biological target: Fuc(a1-2)Gal(b1-4)[Fuc(a1-3)]GalNAc(b1-3)Gal(b1-4)[Fuc(a1-3)]GlcNAc(b1-3)Gal(b1-4)[Fuc(a1-3)]GalNAc
# Outline: as §1
# [3] = biological target: Fuc(a1-2)[GalNAc(a1-3)]Gal(b1-4)GlcNAc
# Outline: as §1
# Gal(a1-3)Gal(b1-4)GlcNAc = biological target: Gal(a1-3)Gal(b1-4)GlcNAc
# Outline: as §1
# [4] = biological target: Gal(b1-4)GalNAc(b1-3)[Fuc(a1-2)]Gal(b1-4)GlcNAc
# Outline: as §1
# [5] = biological target: Gal(b1-4)GlcNAc(b1-6)GalNAc
# Outline: as §1
# Gal3S(b1-4)GlcNAc = biological target: Gal3S(b1-4)GlcNAc
# Outline: as §1
# Gal3S(b1-4)GlcNAc6S = biological target: Gal3S(b1-4)GlcNAc6S
# Outline: as §1
# Gal4S(b1-4)GlcNAc = biological target: Gal4S(b1-4)GlcNAc
# Outline: as §1
# [6] = biological target: GlcNAc(b1-3)[GlcNAc(b1-6)]GlcNAc
# Outline: as §1
# [7] = biological target: Man(a1-2)Man(a1-2)Man(a1-6)[Man(a1-3)]Man
# Outline: as §1
# Neu5Ac(a2-3)Gal = biological target: Neu5Ac(a2-3)Gal
# Outline: as §1
# [8] = biological target: Neu5Ac(a2-3)Gal(b1-4)GlcNAc6S
# Outline: as §1
# [9] = biological target: Neu5Ac(a2-3)Gal(b1-4)[Fuc(a1-3)]GlcNAc6S
# Outline: as §1
# [10] = biological target: Neu5Ac(a2-8)Neu5Ac(a2-8)Neu5Ac(a2-3)Gal(b1-4)Glc
# Outline: as §1
# [11] = biological target: Neu5Ac9Ac(a2-6)Gal(b1-4)GlcNAc
# Outline: as §1
binder,measurement,setting,value
B1,glycan array binding signal (z-score),[1],0.551
same,glycan array binding signal (z-score),[2],-0.504
same,glycan array binding signal (z-score),[3],2.86
same,glycan array binding signal (z-score),Gal(a1-3)Gal(b1-4)GlcNAc,3.27
same,glycan array binding signal (z-score),[4],0.033
same,glycan array binding signal (z-score),[5],2.69
same,glycan array binding signal (z-score),Gal3S(b1-4)GlcNAc,2.55
same,glycan array binding signal (z-score),Gal3S(b1-4)GlcNAc6S,2.58
same,glycan array binding signal (z-score),Gal4S(b1-4)GlcNAc,3.08
same,glycan array binding signal (z-score),[6],-0.269
same,glycan array binding signal (z-score),[7],-0.506
same,glycan array binding signal (z-score),Neu5Ac(a2-3)Gal,-0.507
same,glycan array binding signal (z-score),[8],3.23
same,glycan array binding signal (z-score),[9],-0.49
same,glycan array binding signal (z-score),[10],-0.5
same,glycan array binding signal (z-score),[11],-0.498
